In the library only some 1.2% were active in any assay of this set; here they are far more common.
Bcl-xL primary = inhibitors of human Bcl-xL | 320,000 tested, 0.7% active | inhibition, % at 10.9 µM | GST-Bcl-xL / FITC-Bim BH3 peptide fluorescence polarization | AID 2129;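 active = inhibition above the mean of all tested compounds plus 3 SD, cutoff set per campaign, cut at about 30% in these data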;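 note: inhibitors lower millipolarization by displacing the labeled peptide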
Target sequence (Q07817 whole entry, looked up): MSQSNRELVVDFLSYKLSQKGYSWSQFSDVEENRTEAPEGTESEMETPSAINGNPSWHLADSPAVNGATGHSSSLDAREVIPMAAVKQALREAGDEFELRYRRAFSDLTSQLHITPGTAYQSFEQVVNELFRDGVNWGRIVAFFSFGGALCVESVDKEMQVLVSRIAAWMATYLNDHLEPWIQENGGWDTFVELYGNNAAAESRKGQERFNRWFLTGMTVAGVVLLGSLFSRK
E coli Lon inh = inhibitors of E. coli Lon protease; P0A9M0; purified E. coli Lon protease, fluorescence polarization; inhibition, % at 7.94 µM; 360,000 tested, 0.42% active; in the data active = inhibition above about 13%, passing the limit was not always enough
GLD-1 TGE inh = GLD-1-TGE RNA interaction inhibition (C. elegans); Q17339; purified GLD-1 + fluorescein TGE RNA, fluorescence polarization; inhibition, % at 5.96 µM; 320,000 tested, 0.44% active;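 active = percent inhibition above a per-plate cutoff, the plate mean of test compounds plus 3 SD, cut at about 30% in these data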
Target sequence (Q17339 whole entry, looked up): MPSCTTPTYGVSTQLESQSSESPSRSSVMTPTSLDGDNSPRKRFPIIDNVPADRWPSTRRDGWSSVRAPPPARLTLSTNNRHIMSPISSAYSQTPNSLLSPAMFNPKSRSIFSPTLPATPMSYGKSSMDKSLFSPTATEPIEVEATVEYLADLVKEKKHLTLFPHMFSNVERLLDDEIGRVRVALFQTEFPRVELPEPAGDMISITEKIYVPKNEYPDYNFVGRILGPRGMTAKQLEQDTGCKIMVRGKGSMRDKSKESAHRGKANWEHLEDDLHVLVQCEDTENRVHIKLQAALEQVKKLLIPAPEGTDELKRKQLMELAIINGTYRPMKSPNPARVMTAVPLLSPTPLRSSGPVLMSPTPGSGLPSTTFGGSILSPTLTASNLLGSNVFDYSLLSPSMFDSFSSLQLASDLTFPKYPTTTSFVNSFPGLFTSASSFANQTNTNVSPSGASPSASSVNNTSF
Cardiac RTF inh = cardiac RTF calcium desensitization; inhibition, % at 7.15 µM; IANBD-labeled cardiac RTF, Ca2+ fluorescence; 340,000 tested, 0.12% active; P19429+P45379;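 active = inhibition above the mean inhibition of all tested compounds plus 3 SD, cut at about 17% in these data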;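 note: assay run at fixed EC70 calcium of 1.6 mM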
RTF Ca sens act = increases calcium sensitivity of human cardiac regulated thin filaments | activation, % at 7.2 µM | 340,000 tested, 0.24% active | AID 493008 | IANBD-labeled TnC RTF fluorescence at EC20 calcium; 0% EC20 calcium, 100% full calcium | P19429+P45379;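 active = activation above the mean over all tested compounds plus 3 SD, cut at about 30% in these data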;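 note: rise in fluorescence read as greater calcium sensitivity of cardiac thin filaments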
RTF inh confirm = cardiac RTF calcium sensitivity inhibition, confirmation; shares compounds with Cardiac RTF inh; reconstituted cardiac thin filaments, calcium sensitivity fluorescence; inhibition, % at 7.15 µM; 360 tested, 8% active; in the data active = inhibition above about 18%
Large screens that a line does not name were inactive (follow-up assays come after a bar, where shown); ! = a repeat was not active.

COCCCC/C(=N\OCCN)c1ccc(C(F)(F)F)cc1	Cardiac RTF inh 20! | RTF inh confirm inactive
O=C(c1ccc2nc(-c3ccco3)c(-c3ccco3)nc2c1)N1CCN(c2ccccc2)CC1	none
CN=c1scc(-c2cccs2)n1/N=C/c1ccccc1O	Cardiac RTF inh 17 | RTF inh confirm inactive
CCCNC(=O)N(C)C[C@@H]1Oc2cc(C#CC(C)(C)O)ccc2S(=O)(=O)N([C@H](C)CO)C[C@H]1C	none (no result: Bcl-xL primary, GLD-1 TGE inh, Cardiac RTF inh, RTF Ca sens act)
CCCC(C)C(=O)Nc1ccccc1C(=O)OCC (stereo not given)	none
O=C(COC(=O)c1cccc(O)c1)c1ccccc1	none
CC1(C)CCCN(C(=O)c2coc(=O)c(Br)c2)C1	Cardiac RTF inh 22 (no result: Bcl-xL primary, GLD-1 TGE inh) | RTF inh confirm inactive
O=C(O)C1CC=CCC1C(=O)NNS(=O)(=O)c1ccccc1 (stereo not given)	none
COc1cccc([C@@H]2CC=C(C(=O)O)[C@H](c3ccc(F)cc3)N2S(=O)(=O)c2ccc(C)cc2)c1	none
COc1ccccc1NC(=O)CSc1nncn1-c1ccccc1	none
O=C(N/N=C/c1cn(Cc2cccc(F)c2)c2ccccc12)c1cc(O)cc(O)c1	Cardiac RTF inh 21 (no result: Bcl-xL primary, GLD-1 TGE inh) | RTF inh confirm inactive
Cc1cc(OCCCC(=O)NC2=NCCS2)ccc1Cl	Cardiac RTF inh 17 | RTF inh confirm inactive
CC1=NN(c2cccc(C(=O)O)c2)C(=O)/C1=C\C=C\c1ccco1	Cardiac RTF inh 35 | RTF inh confirm inactive
O=[N+]([O-])c1ccc2nc(-c3cccnc3)[nH]c2c1	none
CCCCn1c(=NC(=O)c2ccco2)c(C(=O)OCC)cc2c(=O)n3ccccc3nc21	none
Cc1ccc(Nc2nc(N)nc(CN3CCCCCC3)n2)cc1	none
CC(=O)C1=C(C)NC(SCC(=O)c2ccc(F)cc2)=C(C#N)C1CC(C)C (stereo not given)	Cardiac RTF inh 19 | RTF inh confirm inactive
Cc1ccc(CS(=O)Cc2ccc(C(=O)NCc3ccc(OC(C)C)cc3)o2)cc1 (stereo not given)	Cardiac RTF inh 27 | RTF inh confirm inactive
Nc1ccc(C(=O)O)c(O)c1	none
CC(C)CNC(=O)CCCSc1nc2ccccc2[nH]1	none
O=C1CCCc2c1cnc1ncnn21	Cardiac RTF inh 18 | RTF inh confirm inactive
CCCC(C)NC(=S)NC(=O)c1cc(S(=O)(=O)N2CCOCC2)ccc1C (stereo not given)	none
COc1ccc(CN2C=C3C(=O)C(C)(OC(=O)C4CCCC4)C(=O)C=C3C=C2c2ccsc2)cc1 (stereo not given)	none
Cc1ccc(NC(=O)c2cc(S(=O)(=O)N(C)C)ccc2N2CCCC2)cc1S(=O)(=O)N(C)C	none
O=C(O)c1ccc2nc(-c3ccco3)c(-c3ccco3)nc2c1	Cardiac RTF inh 47 (no result: Bcl-xL primary, GLD-1 TGE inh) | RTF inh confirm 70
CCCNC(=O)CSc1nccn1Cc1ccc(OC)cc1	Cardiac RTF inh 18 | RTF inh confirm inactive
CCc1cccc(CC)c1NC(=O)COC(=O)CCc1cc(OC)c(OC)c(OC)c1	Cardiac RTF inh 19 | RTF inh confirm inactive
CCOc1cc2c(cc1OCC)C(C(=O)O)C(c1cc(Br)c(O)c(OC)c1)N(C)C2=O (stereo not given)	none
O=C(COC(=O)c1ccc(Cl)c(S(=O)(=O)N2CCCC2)c1)NCc1ccccc1	none (no result: Bcl-xL primary)
CC1=NN(c2ccccc2)C(=O)/C1=C/C=C/c1ccccc1	none
Cc1ccc2nc(C)/c(=N\O)c(C)nc2c1	none
O=C(CCCCCN1C(=O)c2ccccc2C1=O)Nc1ccccc1	Cardiac RTF inh 18 | RTF inh confirm inactive
Cc1ccccc1C(=O)N=c1c(C#N)cc2c(=O)n3cccc(C)c3nc2n1Cc1ccco1	none (no result: E coli Lon inh, Cardiac RTF inh, RTF Ca sens act)
Cc1ccc(Nc2nc(N)nc(CN3CCN(C)CC3)n2)cc1	Cardiac RTF inh 18 | RTF inh confirm inactive
Cn1c(NC(=O)c2ccc(S(=O)(=O)N3CCCCC3)cc2)cc(=O)n(C)c1=O	Cardiac RTF inh 17 | RTF inh confirm inactive
O=C(Nc1ccc2nc(-c3ccco3)c(-c3ccco3)nc2c1)NC1CC1	Cardiac RTF inh 24 (no result: Bcl-xL primary, GLD-1 TGE inh) | RTF inh confirm 19
COC(=O)[C@]1(CC(C)C)N[C@H](c2ccc(-c3ccc(OC)cc3)cc2)[C@@H]2C(=O)N(C)C(=O)[C@@H]21	none
O=S(=O)(O)c1cccc2c(N=Nc3ccc(O)c4ncccc34)cccc12	Cardiac RTF inh 37 | RTF inh confirm inactive
O=[N+]([O-])/C(C(Cl)=C(Cl)Cl)=C1\Nc2ccccc2O1	none
COc1ccc(CCNC(=O)CSc2nnc(CNc3ccc(Cl)cc3)o2)cc1OC	none
O=C(COc1ccc(Br)cc1Br)NC(=S)N1CCCc2ccccc21	Cardiac RTF inh 17 | RTF inh confirm inactive
O=C(CSc1nnc(CNC(=O)c2ccc(F)cc2)o1)NCC1CCCO1 (stereo not given)	Cardiac RTF inh 27 | RTF inh confirm inactive
COc1ccc([N+](=O)[O-])cc1NC(=O)CSc1nncn1-c1ccccc1	Cardiac RTF inh 19 | RTF inh confirm inactive
COCCNc1oc(/C=C/c2ccccc2OC)nc1S(=O)(=O)c1ccccc1	Cardiac RTF inh 18 | RTF inh confirm inactive
CC(C)C1Nc2c(O)cc(Cl)c([N+](=O)[O-])c2C2C=CCC21 (stereo not given)	none (no result: Bcl-xL primary, GLD-1 TGE inh)
CC1(C)OC2CC3C4CCC5=CC(=O)C=CC5(C)C4(F)C(O)CC3(C)C2(C(=O)CO)O1 (stereo not given)	none (no result: Bcl-xL primary, GLD-1 TGE inh, Cardiac RTF inh, RTF Ca sens act)
Cc1cccnc1NC(=O)C1CCCN1S(=O)(=O)c1ccc(Cl)cc1 (stereo not given)	Cardiac RTF inh 29 | RTF inh confirm inactive
O=C(O)CCC(=O)Nc1ccccc1C(=O)NCCc1ccccc1	none
COc1cc2sc3cc(NCCCN4CCOCC4)ccc3c(=O)c2cc1OC	none (no result: Bcl-xL primary)
CC1(C)OC(C)(C)/C(=C/Nc2ccc(O)cc2)C1=O	Cardiac RTF inh 190 | RTF inh confirm inactive
CCN(CC(=O)Nc1c(F)cccc1F)C(=O)/C=C/c1ccc2ccccc2n1	Bcl-xL primary 32, Cardiac RTF inh 20 | RTF inh confirm inactive
CC1CCCCN1C(=O)Cn1cnc2cc([N+](=O)[O-])ccc2c1=O (stereo not given)	Cardiac RTF inh 18 | RTF inh confirm inactive
O=C1C(=Cc2ccco2)C(=O)c2ccccc21	none
N#Cc1c(SCC(=O)Nc2nc3ccc(Br)cc3s2)sc2c(O)cc(=O)[nH]c12	none
O=[N+]([O-])c1cc([N+](=O)[O-])c2oc(-c3ccccc3)c(Br)c2c1O	Cardiac RTF inh 27 (no result: Bcl-xL primary, GLD-1 TGE inh) | RTF inh confirm inactive
O=C(O)c1ccc2c(c1)C(=O)/C(=C\c1ccco1)C2=O	Bcl-xL primary 41, Cardiac RTF inh 20 | RTF inh confirm inactive
Cc1ccccc1C(=O)NC1CCS(=O)(=O)C1 (stereo not given)	none
COc1ccc(C(=O)C2CCCN(Cc3sc(N4CCCC4)nc3Cl)C2)c(OC)c1 (stereo not given)	none
Cc1ccc(C(=O)N2CCN(c3ccc(NC(=O)Cc4ccccc4)cc3)CC2)cc1	Cardiac RTF inh 18 | RTF inh confirm inactive
COc1ccc(Cl)cc1S(=O)(=O)N1CCCc2ccccc21	none
O/C(=C\c1nc2ccccc2[nH]1)c1cccs1	none
